# Measurements from PubChem BioAssay (NCI).
# This is part of a sample that, as a whole, favours compounds with a hit. Of some 83,000 tested, about 20% had one in any assay.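 Growth was measured after 48 h exposure to one concentration of compound in 96-well plates. Values under 10 count as active.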 A number with no mark means an inactive call. Active and inactive are the calls of the source.
# Test system: ACHN renal
# Test: NCI-60 one-dose screen, 48 h (100 = growth as untreated, 0 = no growth, -100 = all killed)
# Conditions: 10 µM unless noted
row,Structure (SMILES),growth
1,NC(=O)N1CCOCC1,110%
2,N#Cc1ccc(OC(=O)Nc2c(Cl)cc(Cl)cc2Cl)cc1,104%
3,CCOC(=O)/C(C)=C\c1ccc(OC)c(OC)c1,103%
4,O=S(Cc1ccccc1)/C(=C/NC(=S)Nc1ccccc1)c1ccccc1 (centres undefined),97.2%
5,C/C(=N\O)c1ccccn1,105%
6,CC(C)NC(=O)OCc1c(COC(=O)NC(C)C)c(-c2ccc(Cl)cc2)n2c1CCC2,11.1%
7,CC(=O)NNC(=S)/N=C\C(C(=O)c1ccccc1)=C(/O)c1ccccc1,99.5%
8,C=CCS(C)(=O)=O,102%
9,O=C(NCc1ccccc1)c1cccc([N+](=O)[O-])c1,102%
10,c1ccc(-c2ccc3ccccc3c2)cc1,88.9%
11,Cc1ccccc1NC(=O)Oc1ccc(Cl)cc1C(=O)c1ccccc1,88.1%
12,CCC(C)c1c(N)n(S(=O)(=O)c2ccc(C)cc2)oc1=O (centres undefined),99.9%
13,O=Cc1c(O)c2ccccc2[nH]c1=O,91.5%
14,COC(=O)c1ccccc1C(=O)c1c(C)cc(C)cc1C,101%
15,N=C(N)c1nn(C2OC(CO)C(O)C2O)c2nc[nH]c(=O)c12 (centres undefined),-5.7% (active)
16,COc1cccc(C(=O)O)c1OC,93%
17,O=C(O)c1cc(I)ccc1O,97.6%
18,CC(=O)NNC(=S)N/C=C/c1c(C)ccc([N+](=O)[O-])c1[N+](=O)[O-],98.1%
19,NNc1ncnc2c1ncn2C1OC(CO)C(O)C1O (centres undefined),15.2%
